Reference: the supplement of paper PMC11417369
Whole data set: some 25,000 sequences, median “ln(normalized median fluorescence intensity)” near 9.3, cut for the highest 2% near 10. Shown is part of a subset that was picked to be rich in the highest values.

Test system: PF3D7_0420300 AP2 domain 1 (GST-tagged)
Experiment: gcPBM binding intensity (ln(normalized median fluorescence intensity)); higher = stronger DNA binding
Outline: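 The binding buffer was 1× PBS containing 1% milk, 0.2 mg/ml BSA, 0.5% salmon testes DNA and 0.03% Triton X-100. In it, GST-tagged P. falciparum DNA-binding domains expressed in E. coli were applied for 1 h to an Agilent 4 × 180k array of primer-extended double-stranded 36-bp intergenic genomic probes plus negative controls. Binding intensity, read with Alexa488 anti-GST antibody and a 488 nm scan, is the highest Masliner-normalised natural-log median intensity across replicate spots of either probe orientation.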

Sequence	gcPBM binding intensity (ln)
CAAACAAACGGACACACACACACACCCAAAAATGAT [CACACA_site5363]	10.1
AAATATTAGTAACACAGACACACAAAAAAAAAAAAA [CACACA_site2175]	9.5
CACGCGCCCGGACACACACACACACCCATATATATA [CACACA_site5251]	10.2
AATACAGACAGACACACACACAAAATAAAATACAAA [CACACA_site245]	10.1
ACCGTGGGAGGACACACACACACACGCACATATATA [CACACA_site6289]	10.3
TAATTTTTATTCAAGAGTACACAAAAGATAACTAAA [XGTACX_site4060]	9.14
TACATACACAGACACACACACATATAAATATAAATA [CACACA_site7641]	9.95
AAAAAAAAAAAAAACACACACATATATATATATATA [CACACA_site1891]	9.55
AAAAAAAAAAGACACACACACATATTTATTTATATA [CACACA_site6484]	9.93
AGAAAGAAAGAATACACACACACATATATAAATATC [CACACA_site7716]	10.2
TATAGTTCTTCTATTTGTACATATATTATTATTTAA [XGTACX_site895]	9.26
CGCACACGCAGACACACACACACATATAAATAAATA [CACACA_site7101]	9.86
ACAAAAAAAAACGTGGTGCATTAATAATATTGTATA [GTGCAC_site9469]	9.43
TTTATATAATTTTAATGTACATATATATATATAAAT [XGTACX_site4381]	8.98
TAAATAAATTTATACACACACACACCCATATATATA [CACACA_site849]	10.2
TAAGAAATAAATAGTACACACATAGACACACGCACA [CACACA_site6821]	9.92
AAAGAAAATTAAAAAGAACACACAAATATATATATA [CACACA_site9196]	9.67
GTTAAAAAAAGGAGAGATCTCACACAAATATATATA [GTGCAC_negctrl_site117]	9.22
TATAAACACCCATATAAACACACATACATACATACA [CACACA_site8791]	9.58
CACAGACACGGACACACACACATATATATATATATA [CACACA_site5248]	9.86
TACACAGACGGACACACACACACACTAGAAAAAAAA [CACACA_site4435]	10
AATCTAATATAATGCACACATAAAAAAAAATCAAAC [CACACA_site3633]	9.8
TATATACCTATATACACACACATATATAAATAAATA [CACACA_site7341]	9.86

Sequence	gcPBM binding intensity (ln)
AAAAAAAAAAAAAATACACACATATATATATATATA [CACACA_site85]	9.45
TATATACATAGACACCCACACACAAAAAAAAAAAAA [CACACA_site8186]	9.75
AAAAAAAAAAAACACACACACACACCGATACATACA [CACACA_site8849]	10.3
AAAATTAAAAATAACACACACATATATATATTTATA [CACACA_site2776]	9.84
TCTTATAAACTCTGCACACATAATATATTAAATGAG [CACACA_site1936]	9.31
TATACACCCGGACACACACACATATATATATATATA [CACACA_site5030]	9.94
TTTATAACATTTAAGAGTACAAAAAAATAAATAAAT [XGTACX_site1264]	9.37
TATAACATATGACACACACACATACATACACAAAAA [CACACA_site6935]	10.2
TACAGATATTATTGCACACATATAAAATACCCCCAA [CACACA_site6014]	9.89
ATAAATAAAGGACACACACACACACTAATAAAAAAA [CACACA_site8840]	10.3
AAAATACAGAAACACACACACACACCCATATATATA [CACACA_site3559]	10.3
AAAAAAAAAAAACACACACACACATTCAATATAAAA [CACACA_site40]	10
ATTCATTCATATGTTACACACACACGCCCACATAAA [CACACA_site7513]	10.3
TATATATAGAAACACACACACACCAAAGCGTAGCGC [CACACA_site62]	10
GTACTTGTATTATGCACACATATAATTAAACATATA [CACACA_site3312]	9.41
TAAAAAAAATAGCATACACACATATATACCTATATA [CACACA_site4535]	9.72
CGCACAGACGGACACACACACACATATATATATATA [CACACA_site5249]	10.1
ACTTATTTATTTTTAGTGCATTTAGTTTTATTTTAT	9.63
CTTTGCCTTAAAAAGGAACACACATGCTTTTTTTAG [CACACA_site8219]	9.22
AAAAAAATTCTTGGCGCACACACTTTAAAAATTAAA [CACACA_site597]	9.24
ATAGACAGCGCACAAACACACAAACACGCACGCACA [CACACA_site6349]	9.6
AAGGGGTAAAGAAAAACACACAAAAAATAAAAATAT [CACACA_site361]	9.65
GATAATTACGGACACACACACACACGCACAACTAAA [CACACA_site7254]	10.3
